# Compounds with a hit are over-represented: about 1.6% of the library has one in this group of screens.
# GRK2 inh = compounds blocking aptamer binding on GRK2 – biochemical, human GRK2, bead flow cytometry, HTS, primary screen | FAM-aptamer displacement from GRK2 | Beta-adrenergic receptor kinase 1 (Homo sapiens), P25098 | AID 488847, 2010 | 0.59% of 330,000 active | inhibition of aptamer binding, % at 10 µM;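 active = inhibition of aptamer binding above 40%, roughly 3 SD of noise, on plates passing a quality check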;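 note: median bead fluorescence of bound FAM aptamer so fluorescent compounds give negative values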
# PREPL inhibitor = PREPL enzyme inhibitors, primary screen, biochemical, fluorescence polarization; inhibition, % at 5.96 µM; recombinant PREPL, fluorescence polarization activity-based probe; 0.68% of 320,000 active; in the data active = inhibition above about 43%
# VLA-4 inh = inhibition in human VLA-4 binding assay, primary screen, VLA-4 allosteric modulator project, MLPCN library, flow cytometry, VLA-4 expressing cells; 0.2% of 330,000 active; AID 2557, 2010; ligand binding flow cytometry; Integrin alpha-4 (Homo sapiens), P13612; inhibition, % (about 7 µM as worked out from the volumes in the protocol); in the data active = inhibition above about 50%
# Pemphigus Ab inh = inhibitors of pemphigus antibody binding to DSG3, primary screen, biochemical, bead-based, flow cytometry, scFv-GFP | Desmoglein-3 (Homo sapiens), P32926 | DSG3-coupled beads, scFv-anti-DSG3-GFP binding; active compounds read low | binding (percent of control), % at 10 µM | 0.48% of 310,000 active | AID 588358, 2011;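 active = binding more than 3 SD below its plate's average and above zero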;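 note: hits lower antibody fragment binding to DSG3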
# JMJD2C inh = inhibitors of GASC-1 histone demethylase, primary screen, biochemical, fluorescence, DELFIA europium; Lysine-specific demethylase 4C (Homo sapiens), Q9H3R0; GST-JMJD2C(1-420) H3K9me3 demethylation; inhibition, % at 2.35 µM; 0.069% of 330,000 active;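 active = more than half of a compound's replicate wells show inhibition beyond 50%, single wells judged on their own value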;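 note: signal counts dimethyl H3K9 product captured on neutravidin plate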
# Target sequence (Q9H3R0 1-420 limits assumed): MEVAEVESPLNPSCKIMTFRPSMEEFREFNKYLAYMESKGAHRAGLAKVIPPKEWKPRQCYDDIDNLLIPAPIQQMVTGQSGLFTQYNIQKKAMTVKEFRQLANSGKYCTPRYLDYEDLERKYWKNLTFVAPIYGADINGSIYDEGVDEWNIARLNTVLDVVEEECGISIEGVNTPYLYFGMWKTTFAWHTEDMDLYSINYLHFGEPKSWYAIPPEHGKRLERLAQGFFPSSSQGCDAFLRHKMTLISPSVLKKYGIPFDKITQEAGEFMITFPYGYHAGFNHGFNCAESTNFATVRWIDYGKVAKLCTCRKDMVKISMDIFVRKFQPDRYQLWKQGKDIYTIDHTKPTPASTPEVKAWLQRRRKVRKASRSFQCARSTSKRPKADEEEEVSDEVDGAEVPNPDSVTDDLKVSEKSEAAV
# GRK2 CP1 = GRK2 aptamer-displacing inhibitors, retest, confirmation, biochemical, cherry pick 1, bead flow cytometry. bead-bound GRK2, FAM-aptamer displacement. 4% of 2,000 active. aptamer displacement, % at 10 µM. shares compounds with GRK2 inh;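 active = aptamer displacement above 40%, near three times the noise of non-fluorescent compounds, on plates passing quality checks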;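 note: negative values mostly reflect intrinsic compound fluorescence rather than true enhancement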
# FAM quench CP1 = quenches fluorescent RNA aptamer, GRK2 hit artifact | fluorescence response (% of DMSO), % at 10 µM | Carboxyfluorescein RNA aptamer on beads, flow cytometry quenching; active compounds read low | shares compounds with GRK2 inh | 2,000 tested, under 10 active;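 active = compounds that quench the bead-bound fluorescent RNA probe, cutting fluorescence to under half of the solvent control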;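 note: counterscreen run without GRK2 so only probe quenching by compound is measured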
# GRK2 confirm 2 = GRK2 aptamer-displacing inhibitors, hit retest, confirmation, biochemical, cherry pick 2, bead flow cytometry; shares compounds with GRK2 inh; bead-bound GRK2, FAM-aptamer displacement; inhibition of aptamer binding, % at 10 µM; 360 tested, under 10 active; AID 504782, 2011;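 active = inhibition of aptamer binding above 40%, about triple the noise seen with nonglowing compounds, on plates passing quality control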;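 note: negative values mostly come from compounds that fluoresce themselves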
# FAM quench CP2 = quenches fluorescent RNA aptamer, GRK2 hit artifact; shares compounds with GRK2 inh; carboxyfluorescein RNA aptamer beads, flow cytometry quenching; active compounds read low; fluorescence response vs DMSO, % at 10 µM; 360 tested, under 10 active;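 active = response vs DMSO under 50%, meaning signal dropped by over half, treated as fluorescence quencher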;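 note: labelled aptamer on streptavidin beads without GRK2 as a quench counter-screen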
# Hits are given with their value; . = inactive; / = not tested or not shown.
SMILES,GRK2 inh,PREPL inhibitor,VLA-4 inh,Pemphigus Ab inh,JMJD2C inh,GRK2 CP1,FAM quench CP1,others
CN(CCOc1ccccc1)C(=O)C1CCC(=O)N(CCc2ccc(Cl)cc2)C1 (stereo not drawn),.,/,.,.,.,.,.,
CC(Cl)C(=O)Nc1ncc(C(F)(F)F)cc1Cl (stereo not drawn),52.0,.,.,.,.,.,.,
Nc1nc(Sc2ccc(C(F)(F)F)cc2[N+](=O)[O-])n[nH]1,.,.,.,.,.,/,/,
O=C(OCCN=C1NS(=O)(=O)c2ccccc21)c1cccs1,.,.,.,.,.,/,/,
COc1cc(C(=O)NCCCN2CCCC2=O)cc(OC)c1OC,94,.,.,.,.,.,.,
O=[N+]([O-])c1ccc(Cl)c2c1C1C=CCC1C(c1ccccn1)N2 (stereo not drawn),.,.,.,.,.,/,/,
Cc1ccc(CNC(=O)CCS(=O)(=O)c2ccc3c(c2)NC(=O)C(C)S3)cc1 (stereo not drawn),.,.,.,/,.,/,/,GRK2 confirm 2=.;FAM quench CP2=.
CCOC(=O)CSc1nnc(CNC(=O)c2ccc(S(=O)(=O)N3CCCC3)cc2)n1C,.,.,.,.,.,/,/,
Cn1c(SCC(=O)NC(c2ccccc2)c2ccccc2)nnc1-c1cccs1,.,.,.,.,.,/,/,
CC(Oc1cccc(Cl)c1)C(=O)N1CCCN(C)CC1 (stereo not drawn),.,.,.,.,.,/,/,
COC(=O)c1ccc(C(C(=O)NC2CCCCC2)N(C(=O)Cc2cccs2)C2CC2)cc1 (stereo not drawn),86,.,.,/,.,.,.,
O=[N+]([O-])c1ccccc1/C=N/Nc1nc(N2CCCC2)nc(N2CCCC2)n1,59.0,.,.,.,.,.,.,
O=[N+]([O-])c1ccc(-n2ccnc2)cc1,.,.,.,.,.,/,/,
NC(=O)C1CCN(c2ccc(S(=O)(=O)N3CCCCC3)cc2[N+](=O)[O-])CC1,.,.,.,.,.,/,/,
COc1ccc(C(=O)NNC(=O)CSc2nc3c([nH]2)c(=O)n(C)c(=O)n3C)cc1,100,.,.,.,.,.,.,
COc1cccc2c1C(=O)c1c(O)c3c(c(O)c1C2=O)C[C@@](O)(C(C)=O)C[C@@H]3O[C@H]1C[C@H](N)[C@H](O)[C@H](C)O1,/,/,/,.,/,/,/,
O=C(O)c1cc(-c2ccco2)nn1-c1ccc(Cl)cc1,/,/,/,.,.,/,/,
O=C(Nc1ccccc1C(=O)N1CCOCC1)c1ccc(Br)cc1,100,.,.,.,.,/,/,GRK2 confirm 2=.;FAM quench CP2=.
CSc1ccccc1NC(=O)Nc1ccccc1Cl,.,.,.,.,.,/,/,
O=S(=O)(c1ccc(Cl)cc1)N1CCC2(CC1)CO2,.,.,.,.,.,/,/,
O=C(Nc1ccc(Cl)cc1)C1CCN(C(=O)c2ccco2)CC1,.,.,.,/,.,/,/,
CCOC(=O)C(NCc1ccc2c(c1)OCO2)(NC(=O)c1ccccc1)C(F)(F)F (stereo not drawn),.,.,.,.,.,/,/,
Cc1onc(-c2c(F)cccc2Cl)c1C(=O)NCc1ccc(F)cc1,.,.,.,.,.,/,/,
COc1ccc(C(=O)NNC(=O)CN(C)S(=O)(=O)c2ccc(Cl)cc2)c(OC)c1OC,.,.,.,.,.,/,/,
O=C(CC1C=Cc2ccccc2N1C(=O)c1ccccc1)c1ccccc1 (stereo not drawn),.,.,.,.,.,/,/,
SMILES,GRK2 inh,PREPL inhibitor,VLA-4 inh,Pemphigus Ab inh,JMJD2C inh,GRK2 CP1,FAM quench CP1,others
CCCc1cc(=O)oc2c(CN3CCN(C)CC3)c(O)ccc12,51.0,.,.,.,.,.,.,
COCCN(Cc1ccccc1)C(=S)Nc1ccc(OC(F)F)cc1,.,.,.,.,.,/,/,
O=C(c1ccc2c(=O)n(CCc3ccccc3)c(=O)[nH]c2c1)N1CCN(c2ccccc2)CC1,88,.,.,.,.,.,.,
CNc1cc(N2CCN(S(=O)(=O)N(C)C)CC2)ccc1[N+](=O)[O-],73,.,.,.,.,.,.,
OCCN1CCN(c2ncnc3c2sc2nc(N4CCOCC4)c4c(c23)CCC4)CC1,.,.,.,.,.,/,/,
Cc1cc(C(=O)OCC(=O)N2CCCCCC2)ccc1[N+](=O)[O-],.,.,.,/,/,/,/,
Cc1cccc(NC(=O)CCCCCN2C(=O)[C@@H]3Cc4ccccc4CN3C2=O)c1,.,.,.,.,.,.,.,
O=C(O)c1ccc(/C=N/Nc2nc3ccccc3[nH]2)cc1,95,.,.,.,.,.,.,
COc1ccccc1N1CCN(C(=S)Nc2ccc3nc(N4CCOCC4)cc(C)c3c2)CC1,.,.,.,.,.,/,/,
CCN(CC)S(=O)(=O)c1cc(C(=O)Nc2cc(C)[nH]n2)ccc1Cl,.,.,.,.,.,/,/,
O=C(NCc1cccnc1)c1cccc(NC(=O)c2ccco2)c1,.,.,.,.,.,.,.,
Cc1ccc(NC(=O)c2ncn(CCCNCC3CCCO3)n2)cc1C (stereo not drawn),/,/,/,.,/,/,/,
COc1ccccc1-c1cc(C(F)(F)F)nc(S(=O)(=O)CCCC(=O)NCc2ccc(F)cc2)n1,48,.,.,.,.,.,.,GRK2 confirm 2=.;FAM quench CP2=.
O=S(=O)(c1cccs1)N1CCN(c2ccc(O)cc2)CC1,.,.,.,.,.,/,/,
CC1Cc2nc(SCC(=O)N3CCCC3)n(C)c(=O)c2S1 (stereo not drawn),100,.,.,.,.,.,.,
CCN(CC)CCCNC(=S)N(Cc1cccnc1)Cc1cc2cc(C)cc(C)c2[nH]c1=O,.,.,.,.,.,.,.,
O=C(NC1CCCCC1)c1cc2nc(-c3ccco3)cc(C(F)(F)F)n2n1,/,/,/,.,.,/,/,
C=CCn1c(C)nnc1SCC(=O)c1c(N)n(C2CC2)c(=O)[nH]c1=O,/,/,/,.,/,/,/,
CCOCCc1nnc(NC(=O)C2CC(=O)N(c3ccc(OCC)cc3)C2)s1 (stereo not drawn),93.0,.,.,.,.,.,.,
